Measured values taken from publication PMC4336329 (PLoS ONE, 2015).
Screen size: about 310,000 compounds; about 14,000 (4.5%) showed an effect of 50% or more. The effect is printed as a negative number. For the sample, strong results were picked, then their nearest neighbours and some compounds at random.

Biological target: human ether-à-go-go-related gene (hERG) potassium channel (human, UniProt Q12809)
Assay: primary screen, population patch clamp on CHO cells stably expressing hERG; higher = less effect of the substance
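Further: peak tail current of the secondary pulse compared with the same well before compound.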

Sequence of human ether-à-go-go-related gene (hERG) potassium channel (Q12809 whole entry, looked up): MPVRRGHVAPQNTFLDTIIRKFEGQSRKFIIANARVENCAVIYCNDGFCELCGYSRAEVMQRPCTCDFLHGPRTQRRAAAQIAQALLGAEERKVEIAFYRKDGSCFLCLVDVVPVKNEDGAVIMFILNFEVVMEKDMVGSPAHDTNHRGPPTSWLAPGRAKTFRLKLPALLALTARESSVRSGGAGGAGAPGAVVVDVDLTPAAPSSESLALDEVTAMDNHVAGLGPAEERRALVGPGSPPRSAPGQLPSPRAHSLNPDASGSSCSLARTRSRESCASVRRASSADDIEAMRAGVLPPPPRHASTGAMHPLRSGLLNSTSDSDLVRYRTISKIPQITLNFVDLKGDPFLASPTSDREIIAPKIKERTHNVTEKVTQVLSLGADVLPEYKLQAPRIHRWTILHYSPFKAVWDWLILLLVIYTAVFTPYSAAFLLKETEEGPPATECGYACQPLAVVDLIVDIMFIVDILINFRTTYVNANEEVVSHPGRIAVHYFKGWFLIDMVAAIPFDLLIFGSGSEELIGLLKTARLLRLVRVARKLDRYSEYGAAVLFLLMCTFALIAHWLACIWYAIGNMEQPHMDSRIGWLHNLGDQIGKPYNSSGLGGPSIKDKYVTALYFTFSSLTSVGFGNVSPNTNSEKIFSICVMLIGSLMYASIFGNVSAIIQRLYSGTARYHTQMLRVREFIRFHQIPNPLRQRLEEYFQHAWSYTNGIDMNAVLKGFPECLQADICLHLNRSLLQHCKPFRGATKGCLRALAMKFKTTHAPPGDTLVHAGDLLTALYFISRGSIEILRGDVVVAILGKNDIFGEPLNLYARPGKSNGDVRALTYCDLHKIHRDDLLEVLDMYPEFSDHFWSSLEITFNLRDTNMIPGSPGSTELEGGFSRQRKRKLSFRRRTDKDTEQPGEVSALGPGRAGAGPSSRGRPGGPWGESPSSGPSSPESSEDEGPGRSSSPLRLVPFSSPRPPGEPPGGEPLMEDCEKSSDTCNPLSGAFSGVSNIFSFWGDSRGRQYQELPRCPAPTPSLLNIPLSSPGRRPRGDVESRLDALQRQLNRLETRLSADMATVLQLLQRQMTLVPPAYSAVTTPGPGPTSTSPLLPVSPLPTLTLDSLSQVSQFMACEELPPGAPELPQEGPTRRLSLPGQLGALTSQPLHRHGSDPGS

Structure (SMILES)	hERG current change (%, negative = inhibition) at 10uM [%]
O=C(C1=C(O)C(=O)N(CCCn2ccnc2)C1c1ccc(F)cc1)c1ccco1 (centres unmarked)	15.8
Cc1cc(NC(=O)CCC(=O)N(CC(=O)NC2CCCC2)c2cccc(F)c2)no1	-3.17
O=C(O)/C=C/C(=O)Nc1cccc(C(F)(F)F)c1	7.79
C/C(=N/NC(=O)CNC(=O)C1COc2ccccc2O1)c1ccc2c(c1)OCCO2 (centres unmarked)	-1.69
COc1ccc(-c2noc(=O)n2Cc2ccccc2Cl)cc1	-8.73
Cc1c(NC(=O)COC(=O)/C=C/c2cccc(Cl)c2)c(=O)n(-c2ccccc2)n1C	-58.7
COc1ccccc1OCCSc1ncnc2nc[nH]c12	4.63
CCOC(=O)C1=NN(c2cccc(Cl)c2)C2=NC(C)=C(C(=O)OC)C(c3cccs3)N12 (centres unmarked)	6.72
Cn1c(CN2CCCC2)nc2cc(NC(=O)c3ccco3)ccc21	7.42
N=C(N)Cc1ccccc1Sc1ccccc1.O=C(O)/C=C\C(=O)O	-1.09
CCOC(=O)C1CCCN(C(=O)CCCn2nc(C)n3c(cc4sccc43)c2=O)C1 (centres unmarked)	-49.3
O=C(NCCCN1CCOCC1)c1cc(-c2ccc(Br)cc2)on1	-58.6
COc1ccc(NC(=O)c2sc3nc(C)nc(N4CCN(c5ccccn5)CC4)c3c2C)cc1Cl	-3.04
CCn1cc(/C=C(\NC(=O)c2ccccc2Cl)C(=O)N2CCOCC2)c2ccccc21	-2.35
CCOC(=O)C1(Cc2ccc(OC)cc2)CCN(C(=O)C2=CCCC2)CC1	-33.8
Cc1ccc(N2CCN(c3ccc(C)cc3)C2c2cccnc2)cc1	17.6
COc1ccc(C(=O)c2nc3ccccc3n2C(C)C)cc1OC	-16.5
O=C(c1ccco1)N1CCN(C(=O)c2cc(Cl)nc3ccccc23)CC1	-35.2
Cc1ccc(C(=O)C(OC(=O)CNC(=O)c2ccc(Cl)cc2)c2ccccc2)cc1 (centres unmarked)	2.15
Cc1ncccc1C(=O)N1CCCC(C(=O)c2ccc3c4c(cccc24)CC3)C1 (centres unmarked)	-13.2
CC(C)(C)NC(=O)C(c1ccccn1)N(C(=O)C1CSC(=O)C1)c1ccc(F)cc1 (centres unmarked)	6.26
Cc1ccc(C)n1-c1nnc(N2CCC(C(=O)NCCCN3CC(C)CC(C)C3)CC2)s1 (centres unmarked)	-17.7
COc1cccc(-c2cccc(NC(=O)C3CCN(Cc4ccon4)CC3)c2)c1	-27.8
Cc1ccc(C(=O)O/N=C(\N)c2ccccn2)c(C)c1	-3.86

Structure (SMILES)	hERG current change (%, negative = inhibition) at 10uM [%]
CCOc1cccc(-c2c(C(=O)N/N=C/c3cccnc3)nnn2-c2nonc2N)c1	-54
CS(=O)(=O)N(CC(=O)N1CCN(Cc2ccccc2)CC1)c1cccc([N+](=O)[O-])c1	-75.5
CCOC(=O)N1CCC(NC(=O)CSCc2nc(-c3ccc(OC)c(OC)c3)oc2C)CC1	-2.5
COc1ccc(C(=O)OCC(=O)Nc2c(C)cccc2C)cc1	17.4
O=C(CSc1ccc(-c2ccco2)nn1)Nc1ccc(F)cc1	-68.5
Cc1ccc(C(=O)CCC(=O)N2CCN(C(=O)c3ccco3)CC2)cc1	-56.2
Cc1nn(CC(=O)NCc2ccc(C(=O)O)cc2)c(C)c1[N+](=O)[O-]	21.5
COc1ccc(S(=O)(=O)N2CCOCC2)cc1NC(=O)COc1ccccc1	-40.5
O=C(c1ccccc1F)N1CCN(c2ccc([N+](=O)[O-])cc2-n2cccc2)CC1	-23.1
C=CCn1c(SCC(=O)Nc2ccccc2)nc2scc(-c3cccs3)c2c1=O	8.69
CN(C)CC/C=C1\c2ccccc2Sc2cc(F)c(Cl)cc21.Cl	7.2
O=C1CC(c2ccccc2Cl)CC(O)=C1C=Nc1ccccc1 (centres unmarked)	0.512
Fc1ccc(-c2csc(/C=C/c3ccc4c(c3)OCO4)n2)cc1	13.2
CC(=O)Nc1ccc2c(c1)OCCOCCOc1cc(NC(C)=O)ccc1OCCO2	-4.52
COc1ccccc1N1CCN(C(c2ccc(C)cc2)c2nnnn2C(C)C)CC1 (centres unmarked)	-5.61
O=C1CC(c2ccccc2)CC(O)=C1C=NC1CCCCCC1 (centres unmarked)	6.58
CC(=O)NC(Cc1ccc(F)c(F)c1)C(=O)NC1CCN(c2nnnn2-c2ccccc2)CC1 (centres unmarked)	-54.6
Cc1ccc2c(c1)N(CC(=O)N1CCCCC1)C(=O)C(C)O2 (centres unmarked)	11.9
Cc1cccc(N2CCN(S(=O)(=O)c3ccc4c(c3)CCC(=O)N4)CC2C)c1 (centres unmarked)	-8.91
O=C(c1ccco1)N1CCN(C(c2ccccc2Cl)c2nnnn2Cc2cccs2)CC1 (centres unmarked)	-56.2
CCOc1ccccc1NC(=O)CSc1ccc(-c2ccco2)nn1	-16.6
CC(=O)N1CC[n+]2c(-c3ccc([N+](=O)[O-])cc3)csc21.[Br-]	-68.9
CC(C)CC1c2[nH]c3ccccc3c2CCN1C(=O)CCC(=O)N(C)C (centres unmarked)	3.88
